Data: PubChem BioAssay (Tox21)
A number with no mark means an inactive call. Inconclusive results are not listed. A call without a number means that no potency is given here. Calls of active or inactive are those of the source. Unless noted, the call rests on the fitted dose curve; in most records, active means well fitted curve in the direction sought with a large enough effect in the repeat runs; inconclusive means weak or mixed curves; inactive means no such curve, though single readings can be large; an effect the other way counts as inactive or inconclusive.

How the values were obtained:
[1] = qHTS assay to identify small molecule antagonists of the progesterone receptor (PR) signaling pathway - cell viability counter screen (AID 1346798);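 further: HEK293T PR-UAS-bla cells stimulated with the agonist R5020; series mostly up to about 92 µM; nearly all actives have a fitted effect of over 50% in size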
Method in brief: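 Same-well multiplex: after 16 hr at 37C with compound and R5020 stimulation, HEK293T cells carrying a UAS-bla reporter received LiveBLAzer substrate (2 hr RT), then CellTiter-Glo (30 min RT) for luminescent viability.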

[2] = qHTS assay to identify small molecule agonists of the progesterone receptor (PR) signaling pathway - cell viability counter screen (AID 1346799; calls by dose curve; further: nearly all actives have a fitted effect of over 45% in size)
Method in brief: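 Counter screen for cytotoxicity: compound-treated PR-UAS-bla HEK293T cells (16 hr, 37C, 5% CO2) were assayed with CellTiter-Glo, luminescence measured after 30 min at room temperature.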

[3] = qHTS assay to identify small molecule antagonists of the TGF-beta/Smad signaling pathway - cell viability counter screen (AID 1346824); further: nearly all actives have a fitted effect of over 50% in size
Method in brief: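 SBE-bla HEK 293T cells, incubated overnight, then compound plus 0.25 ng/mL TGF-beta1 (stock added) for 5 hr at 37 C. Viability was read in the same wells by CellTiter-Glo luminescence after 30 min at room temperature.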

[4] = qHTS assay to identify small molecule agonists of the TGF-beta/Smad signaling pathway - cell viability counter screen (AID 1346829); further: top concentration of the series differs between compounds; nearly all actives have a fitted effect of over 45% in size
Method in brief: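 Cytotoxicity counter screen: CellTiter-Glo luminescence (30 min, room temperature) measured in the SBE-bla HEK 293T reporter wells after 5 hr compound treatment at 37 C and the 2 hr substrate step.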

[5] = qHTS assay to identify small molecule agonists of the TGF-beta/Smad signaling pathway (AID 1346859; active means well fitted activation curve with a large enough effect in the signal ratio in the repeat runs, not every such curve was filed as active; the % refers to the signal ratio; further: series mostly up to about 77 µM)
Method in brief: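 Smad-responsive beta-lactamase reporter cells (HEK 293T) received compounds from DMSO stocks after overnight attachment, were incubated 5 hr, then treated 2 hr with FRET substrate before dual-emission fluorescence measurement (405 nm excitation).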

[6] = molecular target: Thyrotropin-releasing hormone receptor (Homo sapiens) (UniProt P34981); assay: qHTS assay to identify small molecule antagonists of the thyrotropin-releasing hormone receptor (TRHR) signaling pathway (AID 1346877; active means well fitted inhibition curve with a large enough effect in the repeat runs, not every such curve was filed as active; further: series mostly up to about 51 µM)
Method in brief: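 Intracellular calcium fluorescence, read kinetically every second over 3 min, reports TRH-evoked signalling in HEK293 cells carrying TRHR. Test compounds were added 5 min ahead of a 1 nM TRH challenge.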

[7] = molecular target: Thyrotropin-releasing hormone receptor (Homo sapiens) (UniProt P34981); assay: qHTS assay to identify small molecule agonists of the thyrotropin-releasing hormone receptor (TRHR) signaling pathway (AID 1346891; calls by dose curve;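 further: HEK293 cells expressing TRHR with calcium dye readout; series mostly up to about 58 µM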)
Method in brief: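 Agonist-mode calcium mobilisation screen: TRHR-transfected HEK293 cells cultured overnight (18 h), dye-loaded for 2 h at 37 °C, exposed to compounds, and monitored by fluorescence for 3 min.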

[8] = Caspase-3/7 induction in HepG2 cells by small molecules, qHTS assay (AID 1346978); further: nearly all actives have a fitted effect of over 15% in size
Method in brief: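 Wild-type HepG2 cells, 2,000/well, settled 5 hr at 37 C and 5% CO2, then compound-treated for 17 hr; caspase-3/7 activity read by luminescent Caspase-Glo 3/7 after 30 min at room temperature.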

[9] = Caspase-3/7 induction in CHO-K1 cells by small molecules, qHTS cell viability counter screen (AID 1346979); further: nearly all actives have a fitted effect of over 35% in size
Method in brief: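 In the same wells as the caspase read, viability of compound-treated wild-type CHO-K1 cells was assessed using CellTiter-Fluor, added after 16hr at 37C and measured by fluorescence following 1hr further incubation.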

[10] = Caspase-3/7 induction in CHO-K1 cells by small molecules, qHTS assay (AID 1346980); further: nearly all actives have a fitted effect of over 15% in size
Method in brief: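 Wild-type CHO-K1 cells exposed to compounds for 17hr at 37 C, 5% CO2. Caspase-3/7 activity then measured by Caspase-Glo 3/7 luminescence after 30min at room temperature.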

[11] = Caspase-3/7 induction in HepG2 cells by small molecules, qHTS cell viability counter screen (AID 1346981); further: series mostly up to about 92 µM; nearly all actives have a fitted effect of over 30% in size
Method in brief: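 HepG2, WT, 2,000 cells/well; 5 hr pre-incubation 37 C/5% CO2; compound pin-transferred from DMSO; 16 hr exposure; CellTiter-Fluor, 1 hr; fluorescence read.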

[12] = molecular target: Nuclear receptor subfamily 1 group I member 2 (Homo sapiens) (UniProt O75469); assay: Human pregnane X receptor (PXR) small molecule agonists, qHTS assay (AID 1346982); further: nearly all actives have a fitted effect of over 35% in size; further: potency means the concentration at half of the fitted maximal effect
Method in brief: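 Luciferase signal from ONE-Glo (30 min, room temperature) measured activation of hPXR-driven CYP3A4 reporter expression in PXR-Luc HepG2 cells treated with compounds for 24 hr at 37 C.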

[13] = molecular target: Cytochrome P450 2D6 (Homo sapiens) (UniProt P10635); assay: Cytochrome P450 Family 2 Subfamily D Member 6 (CYP2D6) small molecule antagonists: luciferase reporter qHTS assay (AID 1671196); further: nearly all actives have a fitted effect of over 50% in size; further: potency means the concentration at half of the fitted maximal effect
Method in brief: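 Read-out is luminescence from luciferin formed by CYP2D6 turnover of a proluciferin substrate, recorded as relative luminescence units. Reactions ran 1 h at room temperature after NADPH regeneration solution was added.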

[14] = molecular target: Cytochrome P450 2C19 (Homo sapiens) (UniProt P33261); assay: Cytochrome P450 Family 2 Subfamily C Member 19 (CYP2C19) small molecule antagonists: luciferase reporter qHTS assay (AID 1671197); further: nearly all actives have a fitted effect of over 65% in size; further: potency means the concentration at half of the fitted maximal effect
Method in brief: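 Luminescent readout of CYP2C19 activity: luciferin product detected 20 min after adding detection reagent. Before that, compound and enzyme-substrate mix preincubated 10 min at room temperature; NADPH-regenerating system started a 1 h, 37C reaction. Ketoconazole as positive control.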

[15] = Human pregnane X receptor (PXR) small molecule agonists, qHTS cell viability counter screen (AID 1346977); further: nearly all actives have a fitted effect of over 50% in size
Method in brief: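 Measures live-cell protease fluorescence (CellTiter-Fluor) in PXR-Luc HepG2 cells treated 24hr with compounds at 37C. Cells had 5hr to attach before pin transfer of DMSO solutions.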

[16] = molecular target: Nuclear receptor subfamily 1 group I member 2 (Rattus norvegicus) (UniProt Q9R1A7); assay: Rat pregnane X receptor (rPXR) activation by small molecules, qHTS assay (AID 1346983); settings: rPXR luciferase reporter cells, One-Glo luminescence, 24 h; max activation: hits give high values; further: nearly all actives have a fitted effect of over 20% in size
Method in brief: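 Cell-based rPXR activation assay: rPXR cells, 2,000 per well, rested 5hr at 37 C, then exposed to compounds in DMSO for 24 hr at 37 C. Luciferase activity read by One-Glo luminescence after 30 min at room temperature.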

[17] = molecular target: Nuclear receptor subfamily 1 group I member 2 (Homo sapiens) (UniProt O75469); assay: CYP3A4 induction through human pregnane X receptor (PXR) by small molecules, qHTS assay (AID 1346984); further: nearly all actives have a fitted effect of over 40% in size
Method in brief: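 Luminescence readout: luciferase signal after One-Glo (30 min, room temperature), following 3 h at 37C with 3uM final Luciferin-IPA P450 substrate. Cells were DPX-2 (HepG2, PXR/CYP3A4-luc co-transfected) dosed for 24 h.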

[18] = molecular target: Nuclear receptor subfamily 1 group I member 2 (Homo sapiens) (UniProt O75469); assay: Human pregnane X receptor (PXR) activation by small molecules, qHTS assay (AID 1346985); further: nearly all actives have a fitted effect of over 40% in size
Method in brief: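 DPX-2 cells (HepG2 co-transfected with a PXR response element and a CYP3A4-promoter luciferase construct) were seeded at 2,000 per well, rested 5 hr at 37C, then exposed to DMSO-dissolved compounds for 24 hr. Activation was read as luciferase luminescence.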

Sequence of Cytochrome P450 2D6 (Homo sapiens) (P10635 whole entry, looked up): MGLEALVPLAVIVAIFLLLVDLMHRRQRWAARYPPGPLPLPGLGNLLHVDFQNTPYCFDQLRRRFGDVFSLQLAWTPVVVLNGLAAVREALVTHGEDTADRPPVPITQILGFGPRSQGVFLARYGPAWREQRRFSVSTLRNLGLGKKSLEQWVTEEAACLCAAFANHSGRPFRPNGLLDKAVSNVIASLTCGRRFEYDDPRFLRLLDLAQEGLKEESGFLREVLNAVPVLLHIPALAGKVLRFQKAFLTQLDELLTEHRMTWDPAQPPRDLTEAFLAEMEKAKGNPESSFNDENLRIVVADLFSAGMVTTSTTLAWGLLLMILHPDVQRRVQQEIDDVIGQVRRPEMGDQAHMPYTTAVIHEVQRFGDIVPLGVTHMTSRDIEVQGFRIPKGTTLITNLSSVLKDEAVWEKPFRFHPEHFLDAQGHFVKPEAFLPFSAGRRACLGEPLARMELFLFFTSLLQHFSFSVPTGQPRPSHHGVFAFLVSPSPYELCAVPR
Sequence of Thyrotropin-releasing hormone receptor (Homo sapiens) (P34981 whole entry, looked up): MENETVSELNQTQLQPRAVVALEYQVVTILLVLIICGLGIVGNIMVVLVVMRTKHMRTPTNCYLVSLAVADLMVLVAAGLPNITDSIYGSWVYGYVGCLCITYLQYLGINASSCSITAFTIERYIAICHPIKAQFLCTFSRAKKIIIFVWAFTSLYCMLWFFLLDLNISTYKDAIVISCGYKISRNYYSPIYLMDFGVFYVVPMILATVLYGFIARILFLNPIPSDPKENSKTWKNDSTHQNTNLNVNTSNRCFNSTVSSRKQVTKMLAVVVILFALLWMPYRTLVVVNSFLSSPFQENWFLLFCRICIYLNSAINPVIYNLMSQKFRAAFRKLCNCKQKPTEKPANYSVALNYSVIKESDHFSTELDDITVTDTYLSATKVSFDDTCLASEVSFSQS
Sequence of Nuclear receptor subfamily 1 group I member 2 (Homo sapiens) (O75469 whole entry, looked up): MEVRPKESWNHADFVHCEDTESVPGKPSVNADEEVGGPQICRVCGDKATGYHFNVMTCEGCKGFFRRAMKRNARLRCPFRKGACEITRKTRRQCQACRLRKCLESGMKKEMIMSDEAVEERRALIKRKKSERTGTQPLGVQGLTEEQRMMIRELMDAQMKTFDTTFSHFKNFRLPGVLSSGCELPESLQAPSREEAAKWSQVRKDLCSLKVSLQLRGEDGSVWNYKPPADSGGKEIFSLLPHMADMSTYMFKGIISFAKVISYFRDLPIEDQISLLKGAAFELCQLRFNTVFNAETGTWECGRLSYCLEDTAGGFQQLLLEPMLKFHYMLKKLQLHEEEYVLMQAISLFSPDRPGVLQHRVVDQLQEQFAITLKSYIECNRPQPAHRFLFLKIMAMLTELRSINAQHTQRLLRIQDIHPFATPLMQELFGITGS
Sequence of Cytochrome P450 2C19 (Homo sapiens) (P33261 whole entry, looked up): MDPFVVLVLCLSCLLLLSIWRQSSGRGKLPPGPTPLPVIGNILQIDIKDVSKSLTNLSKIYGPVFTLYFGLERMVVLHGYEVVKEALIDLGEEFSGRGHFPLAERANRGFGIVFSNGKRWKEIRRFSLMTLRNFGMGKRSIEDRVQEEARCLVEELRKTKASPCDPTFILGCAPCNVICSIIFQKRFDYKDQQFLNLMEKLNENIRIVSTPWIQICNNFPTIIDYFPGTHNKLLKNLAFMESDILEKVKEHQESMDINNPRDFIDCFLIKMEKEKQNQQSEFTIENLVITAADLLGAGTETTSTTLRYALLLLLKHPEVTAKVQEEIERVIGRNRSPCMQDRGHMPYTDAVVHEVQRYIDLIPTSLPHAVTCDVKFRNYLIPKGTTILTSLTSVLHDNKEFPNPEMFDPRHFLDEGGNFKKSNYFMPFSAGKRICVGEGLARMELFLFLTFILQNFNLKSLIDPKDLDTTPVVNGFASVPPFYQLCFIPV
Sequence of Nuclear receptor subfamily 1 group I member 2 (Rattus norvegicus) (Q9R1A7 whole entry, looked up): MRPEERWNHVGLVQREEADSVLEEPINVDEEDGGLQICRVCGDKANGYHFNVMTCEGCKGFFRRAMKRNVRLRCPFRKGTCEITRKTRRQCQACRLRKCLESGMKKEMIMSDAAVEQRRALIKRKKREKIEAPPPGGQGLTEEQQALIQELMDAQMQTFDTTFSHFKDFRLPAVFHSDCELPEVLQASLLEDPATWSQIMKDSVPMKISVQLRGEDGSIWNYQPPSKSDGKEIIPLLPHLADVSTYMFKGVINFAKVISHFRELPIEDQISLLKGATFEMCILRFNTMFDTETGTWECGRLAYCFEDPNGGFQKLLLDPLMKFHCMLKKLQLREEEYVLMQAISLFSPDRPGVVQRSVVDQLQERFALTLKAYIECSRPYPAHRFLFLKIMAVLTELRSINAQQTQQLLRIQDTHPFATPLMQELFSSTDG

Structure (SMILES)	Potency [1]	Potency [2]	Potency [3]	outcome [4]	Potency [5]	outcome [6]	Potency [7]	Potency [8]	Potency [9]	Potency [10]	Potency [11]	Potency [12]	Potency [13]	Potency [14]	Potency [15]	max activation [16] [%]	Potency [17]	Potency [18]
CC/C=C\CCOC(=O)CC	inactive	inactive	inactive	inactive	inactive	inactive	inactive	inactive	inactive	inactive	inactive	inactive	inactive	inactive				
C[C@@H]1C[C@H]2[C@@H]3CCC4=CC(=O)C=C[C@]4(C)[C@@]3(F)[C@@H](O)C[C@]2(C)[C@@]1(O)C(=O)COC(=O)c1ccncc1	inactive	inactive	inactive	inactive	inactive			inactive	inactive	inactive	inactive		11 µM (active)	17.4 µM (active)	inactive			
CN(C)CCN(Cc1ccccc1)c1ccccn1			inactive	inactive		inactive	inactive	inactive	inactive	inactive	inactive	6.68 µM (active)	0.219 µM (active)			2.98	inactive	
ClCCOCCOCCCl	inactive	inactive	inactive	inactive	inactive	inactive	inactive	inactive	inactive	inactive	inactive		inactive	inactive	inactive			
CC1OC(=O)C(C)OC1=O (centres undefined)	inactive	inactive	inactive	inactive		inactive	inactive	inactive		inactive	inactive	inactive	inactive	inactive	inactive			
C#CCN(C)CCCOc1ccc(Cl)cc1Cl	inactive	inactive	inactive		inactive	inactive	inactive	inactive	inactive	inactive	inactive	29.8 µM (active)	1.55 µM (active)			-1.33		inactive
